# What was measured:
# [1] = tested on: RPS6KA5(Kin.Dom.2-C-terminal)
# [2] = tested on: T1, RSK1(Kin.Dom.2-C-terminal)
# T1 construct: gene RPS6KA1
# [3] = tested on: T2, RSK2(Kin.Dom.2-C-terminal)
# T2 construct: gene RPS6KA3
# [4] = tested on: T3, RSK3(Kin.Dom.2-C-terminal)
# T3 construct: gene RPS6KA2
# SNARK = tested on: T4, SNARK
# T4 construct: gene NUAK2
# 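Note: kd values determined as follow-up on hits from a single-replicate KINOMEscan panel screen.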
structure (smiles),measurement,setting,value
Cc1cccc(-c2cc(Nc3ccncc3)c3ccccc3n2)n1 [GSK223675],Kd,[1],> 10 µM
Cc1ccccc1-n1cnc2c(N)ncnc21 [SKF-97510],Kd,[2],> 10 µM
Nc1nc(-c2nccs2)c(-c2ccnc3ccccc23)s1 [GW693542],Kd,[3],> 10 µM
CS(=O)(=O)c1ccc(-c2c(-c3ncn[nH]3)sc(N3CCOCC3)c2C#N)cc1,Kd,[4],> 10 µM
COc1cc2ncn(-c3cc(OCC4CCCO4)c(C(N)=O)s3)c2cc1OC (centres unmarked) [GSK204607],Kd,SIK2,> 10 µM
CC1=C(C(=O)Nc2cc3cn[nH]c3cc2F)C(c2ccc(C(F)(F)F)cc2)CC(=O)N1 (centres unmarked) [GSK429286],Kd,SNARK,0.47 µM
Nc1ncnc2[nH]c(-c3ccccc3)nc12 [AH5015],Kd,SNRK,> 10 µM
Cn1cncc1-c1ccc2ncnc(Nc3ccc(OCc4ccccc4)cc3)c2c1 [GW320571],Kd,SNRK,8.7 µM

# — publication PMC5540273 (PLoS ONE, 2017)
